Results taken from the supplement of paper PMC4466140.

B1: unnamed (peptide)
chain: FVLRYYILIPHEQWD

These binders were tested against ScBbc1 (assay: SPOT peptide array binding signal intensity (averaged, normalized) (arbitrary units (background-subtracted, floor 0; scale differs between SH3 domains)); higher = stronger binding of the SH3 domain to the peptide).
Procedure, shortened: (§1)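 Spot intensities were captured after detection with anti-GST antibody, an HRP-linked anti-mouse secondary and luminol, and quantified with Genespotter. The probes were GST-fused SH3 domains from four yeast species, produced in E. coli BL21(DE3), purified on glutathione Sepharose and incubated at 10 μg/ml overnight at 4°C on cellulose-bound synthetic 15-mer peptides with cysteines replaced by serines. Binding signal is the normalized, background-subtracted spot intensity averaged over replicates, and its arbitrary units differ between domains.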

Row | Binder | SPOT peptide array binding signal intensity
1 | B1 | ≤ 0

These binders were tested against ScBem1-D1 in the same assay as above.
Procedure, shortened: as §1

Row | Binder | SPOT peptide array binding signal intensity
2 | B1 | 14.5

The binders below were run against ScBzz1-D1 in the same assay as above.
Procedure, shortened: as §1

Row | Binder | SPOT peptide array binding signal intensity
3 | B1 | 14

These binders were tested against ScBzz1-D2 in the same assay as above.
Procedure, shortened: as §1

Row | Binder | SPOT peptide array binding signal intensity
4 | B1 | 28

Each binder was assayed against ScCyk3 in the same assay as above.
Procedure, shortened: as §1

Row | Binder | SPOT peptide array binding signal intensity
5 | B1 | 35

What follows are binders tested against ScFus1 in the same assay as above.
Procedure, shortened: as §1

Row | Binder | SPOT peptide array binding signal intensity
6 | B1 | 1310

The binders below were run against ScHof1 in the same assay as above.
Procedure, shortened: as §1

Row | Binder | SPOT peptide array binding signal intensity
7 | B1 | ≤ 0

Each binder was assayed against ScHse1 in the same assay as above.
Procedure, shortened: as §1

Row | Binder | SPOT peptide array binding signal intensity
8 | B1 | 1060

What follows are binders tested against ScLsb1 in the same assay as above.
Procedure, shortened: as §1

Row | Binder | SPOT peptide array binding signal intensity
9 | B1 | ≤ 0

These binders were tested against ScLsb2 in the same assay as above.
Procedure, shortened: as §1

Row | Binder | SPOT peptide array binding signal intensity
10 | B1 | 1.5

The binders below were run against ScLsb3 in the same assay as above.
Procedure, shortened: as §1

Row | Binder | SPOT peptide array binding signal intensity
11 | B1 | 67

What follows are binders tested against ScLsb4 in the same assay as above.
Procedure, shortened: as §1

Row | Binder | SPOT peptide array binding signal intensity
12 | B1 | 5

Each binder was assayed against ScMyo3 in the same assay as above.
Procedure, shortened: as §1

Row | Binder | SPOT peptide array binding signal intensity
13 | B1 | 1.5

What follows are binders tested against ScMyo5 in the same assay as above.
Procedure, shortened: as §1

Row | Binder | SPOT peptide array binding signal intensity
14 | B1 | 3

What follows are binders tested against ScNbp2 in the same assay as above.
Procedure, shortened: as §1

Row | Binder | SPOT peptide array binding signal intensity
15 | B1 | 187

Each binder was assayed against ScPex13 in the same assay as above.
Procedure, shortened: as §1

Row | Binder | SPOT peptide array binding signal intensity
16 | B1 | 7.5

What follows are binders tested against ScRvs167 in the same assay as above.
Procedure, shortened: as §1

Row | Binder | SPOT peptide array binding signal intensity
17 | B1 | 9.83

The binders below were run against ScSho1 in the same assay as above.
Procedure, shortened: as §1

Row | Binder | SPOT peptide array binding signal intensity
18 | B1 | 1100

What follows are binders tested against ScSla1-D1-D2 in the same assay as above.
Procedure, shortened: as §1

Row | Binder | SPOT peptide array binding signal intensity
19 | B1 | 7.5

These binders were tested against ScSla1-D3 in the same assay as above.
Procedure, shortened: as §1

Row | Binder | SPOT peptide array binding signal intensity
20 | B1 | 51

The binders below were run against SpAbp1-D1 in the same assay as above.
Procedure, shortened: as §1

Row | Binder | SPOT peptide array binding signal intensity
21 | B1 | 59.5

What follows are binders tested against SpBbc1 in the same assay as above.
Procedure, shortened: as §1

Row | Binder | SPOT peptide array binding signal intensity
22 | B1 | 2

These binders were tested against SpBzz1-D1 in the same assay as above.
Procedure, shortened: as §1

Row | Binder | SPOT peptide array binding signal intensity
23 | B1 | 20.5

Each binder was assayed against SpBzz1-D2 in the same assay as above.
Procedure, shortened: as §1

Row | Binder | SPOT peptide array binding signal intensity
24 | B1 | 3.25

The binders below were run against SpCyk3 in the same assay as above.
Procedure, shortened: as §1

Row | Binder | SPOT peptide array binding signal intensity
25 | B1 | 27.5

Each binder was assayed against SpHof1 in the same assay as above.
Procedure, shortened: as §1

Row | Binder | SPOT peptide array binding signal intensity
26 | B1 | 79.5

These binders were tested against SpHof1-2 in the same assay as above.
Procedure, shortened: as §1

Row | Binder | SPOT peptide array binding signal intensity
27 | B1 | 32.5

These binders were tested against SpHof1-3 in the same assay as above.
Procedure, shortened: as §1

Row | Binder | SPOT peptide array binding signal intensity
28 | B1 | 554

Each binder was assayed against SpHse1 in the same assay as above.
Procedure, shortened: as §1

Row | Binder | SPOT peptide array binding signal intensity
29 | B1 | 954

Each binder was assayed against SpLsb1 in the same assay as above.
Procedure, shortened: as §1

Row | Binder | SPOT peptide array binding signal intensity
30 | B1 | 2.5

These binders were tested against SpLsb4 in the same assay as above.
Procedure, shortened: as §1

Row | Binder | SPOT peptide array binding signal intensity
31 | B1 | 11.5

The binders below were run against SpMyo1 in the same assay as above.
Procedure, shortened: as §1

Row | Binder | SPOT peptide array binding signal intensity
32 | B1 | 13.2

These binders were tested against SpNbp2 in the same assay as above.
Procedure, shortened: as §1

Row | Binder | SPOT peptide array binding signal intensity
33 | B1 | 574

Each binder was assayed against SpPex13 in the same assay as above.
Procedure, shortened: as §1

Row | Binder | SPOT peptide array binding signal intensity
34 | B1 | 47.5

What follows are binders tested against SpRvs167 in the same assay as above.
Procedure, shortened: as §1

Row | Binder | SPOT peptide array binding signal intensity
35 | B1 | 10.7

Each binder was assayed against SpSla1-D1-D2 in the same assay as above.
Procedure, shortened: as §1

Row | Binder | SPOT peptide array binding signal intensity
36 | B1 | 1

Each binder was assayed against SpSla1-D3 in the same assay as above.
Procedure, shortened: as §1

Row | Binder | SPOT peptide array binding signal intensity
37 | B1 | 9.5
